This note sets out measurements from PubChem BioAssay.

Assay [1] in a line: circadian clock period modulators, cell-based, LOPAC library, luminescence reporter (AID 2774).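 Also: values are relative to mean of DMSO wells on each plate.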 The note with it: circadian reporter cells, at 7 µM, actives lie on both sides.
The subject of assay [2] is Hepatitis C virus NS3 helicase. The assay is described as follows: HCV NS3 helicase inhibitors, primary screen, biochemical, fluorescence polarization, LOPAC1280 library (AID 687035; in the data active = inhibition above about 37%). The note with it: Purified HCV NS3 helicase, Cy5-dT15 ssDNA binding fluorescence polarization; stronger effect = higher value; concentration not given here. (Polarisation of emitted light reports the rotation of a fluorescent probe.)

Assay [3] is described as follows: Cy5 fluorescence quenching or enhancement artefacts, artefact control for HCV NS3 helicase inhibitor project, biochemical, LOPAC1280 (AID 687037). The note with it: Cy5-DNA-NS3h complex fluorescence interference counterscreen.
Assay [4] can be described thus: sensitizers of A549 cells to miR-34 induction, primary screen, imaging, A549 dox-inducible miR-34, nuclei and caspase counts (AID 1347080;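 active = compounds whose cell count with miR-34 switched on is under 0.7 times the count with it off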). As to conditions: A549 miR-34 inducible, Hoechst nuclei count, 48 h.
Assay [5] can be described thus: phospholipid biosynthesis inhibitors in animal cells, primary screen, cell-based, LOPAC library, screen 4 (AID 1347384). The note with it: phospholipid biosynthesis inhibition screen, at 10 µM.
A short description of assay [6]: viability rescue of complex I mutant cybrids, primary screen, cell-based, galactose medium, ATP luminescence (AID 1645843;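 active = z-score of at least 1.8 in each of two replicates, scored against plate mean and spread of sample wells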;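 also: positive z means more ATP and so rescue of galactose-driven cybrid death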). As to conditions: complex I mutant cybrid cells, 72 h, stronger effect = higher value.
Assay [7] in a line: liver-stage malaria parasite growth inhibition, primary screen, cell-based, HepG2, luciferase luminescence, HepG2 viability (AID 624349; in the data active = parasite load remaining mostly below about 12%, no sharp cut-off; inactive = mostly above about 10%;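 also: 100% = mean of DMSO negative control wells on the same plate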). The note with it: P. berghei liver stage in HepG2, luciferase luminescence, concentration not given here; parasite load remaining: stronger effect = lower value; viability: measured here: HepG2 viability without parasites.
The mark [8] stands for this setting: stronger effect = lower value, cell number ratio, induced over uninduced.
Where [9] appears, read: measured here: relative caspase fold change +Dox/-Dox.
[10] abbreviates: measured here: total cells with miR-34 induction, stronger effect = lower value.
Setting [11] is: measured here: total cells without miR-34 induction.

The source made the active and inactive calls. Unless noted, no rule for the calls is given here.

In the case of `Nc1ncnc2c1nc(Br)n2C1OC2COP(=O)(O)O[C@@H]2C1O` (stereo partly drawn), in assay [1], the period change was -0.095 h (inactive). For the same compound, the inhibition in assay [2] is -5% (inactive). The fluorescence ratio (interference) in assay [3] is 0.9 (inactive). Further, the fold change is 0.962 (inactive) in assay [4] (setting [8]) and 1.6 in assay [4] (setting [9]). Further, the cell count turned out to be 8440 in assay [4] (setting [10]) and 8780 in assay [4] (setting [11]). In addition, the compound was classed as inactive in assay [5]. The z-score in assay [6] was 0.735 (inactive).
`O=C(O)C1CCNCC1`: in assay [1], the period change was -0.105 h (inactive). Also, in assay [2], the inhibition is -2% (inactive). Besides, in assay [3], the fluorescence ratio (interference) was 1 (inactive). For the same compound, the fold change in assay [4] (setting [8]) was 1.1 (inactive); in assay [4] (setting [9]), 0.954. Besides, the cell count was determined as 10700 in assay [4] (setting [10]) and 9760 in assay [4] (setting [11]). Further, the outcome in assay [5] was inactive. Moreover, the z-score in assay [6] was 0.31 (inactive).
For the compound `C=C[C@H]1CN2CCC1C[C@H]2[C@H](O)c1ccnc2ccc(OC)cc12` (stereo partly drawn), the period change in assay [1] was -0.145 h (inactive). The inhibition in assay [2] is -2% (inactive). Further, the fluorescence ratio (interference) in assay [3] is 1 (inactive). Also, the figures for the fold change in assay [4] (setting [8]) and in assay [4] (setting [9]) were 1.04 (inactive) and 1.02, respectively. Besides, the cell count was found to be 8290 in assay [4] (setting [10]) and 8000 in assay [4] (setting [11]). Also, the call in assay [5] was inactive. Moreover, the z-score in assay [6] was -1.04 (inactive).
Regarding `CN1CCc2ccccc2Cc2[nH]c3ccccc3c2CC1`, the period change in assay [1] was -0.08 h (inactive). The inhibition in assay [2] was -2% (inactive). The fluorescence ratio (interference) in assay [3] was 1 (inactive). Besides, the fold change in assay [4] (setting [8]) was 1.04 (inactive); in assay [4] (setting [9]), 0.882. Further, the cell count was determined as 9860 in assay [4] (setting [10]) and 9460 in assay [4] (setting [11]). In assay [5], the outcome was inactive. Moreover, in assay [6], the z-score is -0.35 (inactive).
For the compound `C[N+](C)(C)CC=O`, the period change in assay [1] is -0.2 h (inactive). Also, the inhibition in assay [2] was -5% (inactive). Further, the fluorescence ratio (interference) in assay [3] was 0.9 (inactive). Further, the values for the fold change in assay [4] (setting [8]) and in assay [4] (setting [9]) were 1 (inactive) and 1.36, respectively. For the same compound, the cell count in assay [4] (setting [10]) and in assay [4] (setting [11]) was 10200 each time. Also, the compound was called inactive in assay [5]. Also, the z-score in assay [6] was 0.245 (inactive).
For `N#Cc1cc([N+](=O)[O-])c2sc(C(N)=O)[n+]([O-])c2c1`, the parasite load remaining in assay [7] is 32.2% (inactive). Moreover, the viability in assay [7] was 76.2%. Besides, in assay [2], the inhibition was -4% (inactive). In addition, the fluorescence ratio (interference) in assay [3] is 1 (inactive). The fold change in assay [4] (setting [8]) was 1.08 (inactive); in assay [4] (setting [9]), 1.61. For the same compound, the cell count in assay [4] (setting [10]) was 7220; in assay [4] (setting [11]), 6660. Also, the result in assay [5] was inactive. For the same compound, the z-score in assay [6] is -1.46 (inactive).
Regarding `CNc1cc(NS(=O)(=O)c2ccc(N)cc2)nc(NC)n1`, in assay [1], the period change was -0.065 h (inactive). For the same compound, in assay [2], the inhibition is -3% (inactive). The fluorescence ratio (interference) in assay [3] was 1 (inactive). Moreover, the fold change in assay [4] (setting [8]) was 1.09 (inactive); in assay [4] (setting [9]) it was 0.965. Further, the values for the cell count in assay [4] (setting [10]) and in assay [4] (setting [11]) were 9150 and 8390, respectively. For the same compound, in assay [5], the compound was classed as inactive. The z-score in assay [6] was 0.695 (inactive).
Take `C=CC1(C)CC(=O)C2(O)C(C)(O1)C(OC(C)=O)C(O)C1C(C)(C)CCC(O)C12C` (stereo not drawn): the period change in assay [1] is 0.345 h (inactive). For the same compound, in assay [2], the inhibition was 0% (inactive). The fluorescence ratio (interference) in assay [3] was 1.1 (inactive). In addition, the values for the fold change in assay [4] (setting [8]) and in assay [4] (setting [9]) were 0.994 (inactive) and 1.26, respectively. The cell count in assay [4] (setting [10]) was 9840; in assay [4] (setting [11]), 9900. The compound was classed as inactive in assay [5]. The z-score in assay [6] was -0.035 (inactive).
As for `Fc1ccc(CN(C2=NCCN2)c2c(Cl)cccc2Cl)cc1`, the period change in assay [1] was -0.015 h (inactive). Further, the inhibition in assay [2] is 1% (inactive). Further, the fluorescence ratio (interference) in assay [3] is 1 (inactive). Also, the fold change is 0.978 (inactive) in assay [4] (setting [8]) and 0.985 in assay [4] (setting [9]). For the same compound, the cell count in assay [4] (setting [10]) was 8870; in assay [4] (setting [11]), 9060. The call in assay [5] was inactive. Further, the z-score in assay [6] is -0.75 (inactive).
On to `O=c1ccn([C@@H]2O[C@H](COP(=O)(O)OP(=O)(O)O)[C@@H](O)[C@H]2O)c(=O)[nH]1`, for which the period change in assay [1] was 0.165 h (inactive). Also, the inhibition in assay [2] is -1% (inactive). Also, the fluorescence ratio (interference) in assay [3] is 1 (inactive). For the same compound, the fold change was 0.992 (inactive) in assay [4] (setting [8]) and 1.43 in assay [4] (setting [9]). Further, the cell count was 9420 in assay [4] (setting [10]) and 9500 in assay [4] (setting [11]). In addition, in assay [5], the compound was called inactive. The z-score in assay [6] was 0.745 (inactive).
Consider `NCCCCCCCCCCN`, for which the period change in assay [1] was 0 h (inactive). Besides, in assay [2], the inhibition was 2% (inactive). For the same compound, the fluorescence ratio (interference) in assay [3] was 1 (inactive). Moreover, the values for the fold change in assay [4] (setting [8]) and in assay [4] (setting [9]) were 0.948 (inactive) and 1.23, respectively. Also, the cell count in assay [4] (setting [10]) worked out at 10300; in assay [4] (setting [11]), 10900. For the same compound, the call in assay [5] was inactive. Besides, the z-score in assay [6] was -0.23 (inactive).
`O[Si](CCCN1CCCCC1)(c1ccc(F)cc1)C1CCCCC1` (stereo not drawn): the period change in assay [1] was -0.3 h (inactive). For the same compound, the inhibition in assay [2] is -2% (inactive). Moreover, the fluorescence ratio (interference) in assay [3] is 1 (inactive). For the same compound, the fold change is 0.937 (inactive) in assay [4] (setting [8]) and 1.64 in assay [4] (setting [9]). Further, the figures for the cell count in assay [4] (setting [10]) and in assay [4] (setting [11]) were 8140 and 8690, respectively. Besides, the compound was classed as inactive in assay [5]. Besides, in assay [6], the z-score was -0.95 (inactive).
Take `CCCCCCCCCC(=O)NC(CN1CCOCC1)[C@H](O)c1ccccc1` (stereo partly drawn): the period change in assay [1] was 0.05 h (inactive). Moreover, the inhibition in assay [2] is 2% (inactive). In addition, in assay [3], the fluorescence ratio (interference) is 1 (inactive). Also, the fold change in assay [4] (setting [8]) was 0.995 (inactive); in assay [4] (setting [9]), 1.18. Further, the cell count came out at 7040 in assay [4] (setting [10]) and 7080 in assay [4] (setting [11]). Further, the outcome in assay [5] was inactive. For the same compound, in assay [6], the z-score was -1.16 (inactive).
In the case of `O=C(O)CCCC[C@@H]1CCSS1`, the period change in assay [1] is 0.11 h (inactive). The inhibition in assay [2] is 0% (inactive). Also, the fluorescence ratio (interference) in assay [3] is 1 (inactive). The fold change was 0.958 (inactive) in assay [4] (setting [8]) and 0.931 in assay [4] (setting [9]). Further, the values for the cell count in assay [4] (setting [10]) and in assay [4] (setting [11]) were 9120 and 9520, respectively. Moreover, the result in assay [5] was inactive. Further, in assay [6], the z-score is 0.53 (inactive).
In the case of `Nc1nc(Nc2ccccc2)nc2c1ncn2[C@@H]1O[C@H](CO)[C@H](O)C1O` (stereo partly drawn), the period change in assay [1] was -0.07 h (inactive). Besides, the inhibition in assay [2] is -4% (inactive). Further, the fluorescence ratio (interference) in assay [3] was 1 (inactive). Besides, the fold change in assay [4] (setting [8]) is 0.974 (inactive); in assay [4] (setting [9]) it was 1.23. Moreover, the cell count in assay [4] (setting [10]) came out at 9660; in assay [4] (setting [11]), 9910. Further, in assay [5], the compound was classed as inactive. In assay [6], the z-score is 0.02 (inactive).
For the compound `OCC1O[C@H](O)C(Cl)C(O)C1O` (stereo partly drawn), the period change in assay [1] was 0.3 h (inactive). For the same compound, the inhibition in assay [2] was -1% (inactive). In addition, the fluorescence ratio (interference) in assay [3] was 1 (inactive). In addition, the fold change in assay [4] (setting [8]) was 0.973 (inactive); in assay [4] (setting [9]), 1.54. The cell count in assay [4] (setting [10]) was determined as 9780; in assay [4] (setting [11]) it was 10100. The call in assay [5] was inactive. For the same compound, in assay [6], the z-score was -0.395 (inactive).
`CCN(c1nc(N)c(C(=O)N=C(N)N)nc1Cl)C(C)C`: the period change in assay [1] is -0.06 h (inactive). The inhibition in assay [2] was -2% (inactive). For the same compound, in assay [3], the fluorescence ratio (interference) was 1 (inactive). For the same compound, the fold change in assay [4] (setting [8]) is 1.19 (inactive); in assay [4] (setting [9]), 1.19. For the same compound, the cell count in assay [4] (setting [10]) turned out to be 5200; in assay [4] (setting [11]), 4360. In addition, in assay [5], the call was inactive. Besides, the z-score in assay [6] is -1.38 (inactive).
In the case of `N.N.O=C(O)C1(C(=O)O)CCC1.[Pt+2]`, in assay [1], the period change is 0.07 h (inactive). In addition, the inhibition in assay [2] was -3% (inactive). Also, the fluorescence ratio (interference) in assay [3] is 1 (inactive). The values for the fold change in assay [4] (setting [8]) and in assay [4] (setting [9]) were 1.04 (inactive) and 1.42, respectively. The cell count in assay [4] (setting [10]) turned out to be 6330; in assay [4] (setting [11]), 6070. Moreover, the compound was classed as inactive in assay [5]. The z-score in assay [6] is -0.53 (inactive).

By inhibition is commonly meant the relative decrease from the control value, in per cent. What is called viability is the share of living cells, or the viability signal relative to a control.
